From PubChem BioAssay come the findings set out here.

In this assay the test system is glycogen synthase kinase-3 (GSK3A per assay name; protocol says GSK3B). Description: compounds binding glycogen synthase kinase-3 – biochemical, small-molecule microarray, 635 nm fluorescence, GSK3A, primary screen (AID 1103). Note: the record names both GSK3A and GSK3B. The settings on record: fluorescence 635 nm, higher = more signal.
`COC(=O)[C@@]1(Cc2ccccc2)[C@H]2c3cc(C(=O)N4CCCC4)[nH]c3C[C@H]2CN1C(=O)c1ccccc1` had a composite z-score of 0.0863.

The molecule `O=C(O)[C@H](Cc1ccccc1)n1cc(-c2ccccn2)nn1` returned a composite z-score of 0.507.

Take `O=C1O[C@@H](c2ccccc2)[C@@H](c2ccccc2)N2[C@@H](c3ccccc3OCCO)[C@]3(C(=O)Nc4ccc(C#CCCO)cc43)[C@@H](C(=O)N3CCN(c4ncccn4)CC3)[C@H]12`: the composite z-score stood at 0.649.

The molecule `COc1ccc([Si](C)(C)[C@@H]2[C@@H](CCO)O[C@]3(C(=O)N(Cc4cccc(N5C(=O)c6ccccc6Oc6ccccc65)c4)c4ccccc43)[C@H]2C)cc1` registered a composite z-score of -0.735.

With `CN(C)CCCN1C(=O)[C@@]2(c3ccc([N+](=O)[O-])cc3)CC(=O)N(CC34CC5CC(CC(C5)C3)C4)[C@@H]2c2ccc(CO)cc21`, the composite z-score came out at 0.443.

Molecule `C[C@]12C(=O)N(CCCCCCO)[C@@H]3C(=O)N(c4ccc(Cl)cc4)CC=CC31O[C@@H]1/C=C\CCCOC(=O)C12` (stereo not given in full) registered a composite z-score of -0.431.

In the case of `CC1CC/C=C\[C@H]2OC34C=CCN(c5ccc6ccccc6c5)C(=O)[C@H]3N(C(CO)C(C)C)C(=O)[C@@H]4C2C(=O)O1` (stereo not given in full), the composite z-score was -0.176.

With `O=C1O[C@@H](c2ccccc2)[C@@H](c2ccccc2)N2[C@@H](c3ccc(O)cc3)[C@]3(C(=O)Nc4ccc(C#CC5=CCCCC5)cc43)[C@@H](C(=O)N3CCN(c4ncccn4)CC3)[C@H]12`, the composite z-score was 1.28.

`C[C@H]1ON(c2ccc(C(=O)OC(C)(C)C)cc2)[C@@H](c2ccc(O)cc2)[C@@H]1C(=O)N1C(=O)OC[C@@H]1c1ccccc1` had a composite z-score of 1.28.

`CCOC(=O)C[C@H]1[C@H](OC(=O)Cc2ccc3c(c2)OCO3)[C@@H](NC(=O)C2CCCCC2)c2cc(OCCCO)ccc2N1C(=O)c1ccc2ccccc2n1` showed a composite z-score of 0.72.

As to `CN1C(=O)C2C=CC(C(O)c3c(F)cccc3Cl)N(Nc3ccccc3)C2C1=O` (stereo not given), the composite z-score is -0.0475.

For the molecule `COCCCNC(=O)[C@]1(Cc2ccccc2CN=[N+]=[N-])N=C(c2ccc(OCCCO)cc2)O[C@@H]1c1ccccc1`, the composite z-score is 0.778.

For the molecule `[N-]=[N+]=NCc1ccccc1C[C@@]1(C(N)=O)N=C(c2ccc(OCCCO)cc2)O[C@@H]1c1ccccc1CN=[N+]=[N-]`, the composite z-score was 0.989.

Regarding `COC(=O)[C@@]1(Cc2ccc(OC)cc2)[C@H]2c3cc(C(=O)N4CCCC4)n(CCc4cc5ccccc5[nH]4)c3C[C@H]2CN1C(=O)c1ccccc1`, the composite z-score was found to be 0.591.

`COCCOC(=O)N1C(=O)[C@@]2(c3cc(C#Cc4ccc(OC)cc4)ccc31)[C@H](C(=O)NC[C@H](O)c1ccccc1)[C@H]1C(=O)O[C@H](c3ccccc3)[C@H](c3ccccc3)N1[C@@H]2c1ccc(O)cc1` gave a composite z-score of 1.35.

As to `C=CC[C@@]12N=C(c3ccc(OCCCO)cc3)O[C@@H]1c1ccccc1N(CCS(=O)(=O)c1ccccc1)C2=O`, the composite z-score came to 1.28.

As for `C=CCN1C(=O)[C@]2(CC=C)N=C(c3ccc(OCCCO)cc3)O[C@@H]2c2ccccc21`, the composite z-score was determined as 0.777.

`Cc1ccc(S[C@]2(C(=O)NCC(C)C)CC(=O)N(Cc3ccccc3Cl)[C@@H]2c2ccc(CO)cc2I)cc1` registered a composite z-score of -0.408.

The molecule `COc1ccccc1CN1C(=O)c2ccccc2[C@](Cc2ccccc2I)(C(=O)NC(C)C)[C@@H]1c1ccc(CO)cc1` gave a composite z-score of 1.3.

The molecule `CCOc1cc(C(O)C2C=CC3C(=O)N(C4CCCCC4)C(=O)C3N2Nc2ccc(OC)cc2)ccc1O` (stereo not given) registered a composite z-score of 1.21.

Molecule `COCCOC(=O)N1C(=O)[C@@]2(c3cc(C#Cc4ccc(OC)cc4)ccc31)[C@H](C(=O)N1CCCCCCC1)[C@H]1C(=O)O[C@H](c3ccccc3)[C@H](c3ccccc3)N1[C@@H]2c1ccc(O)cc1` showed a composite z-score of 1.15.

For `C=C(C(=O)CC[C@H](OC(=O)c1cccnc1)c1ccc(CO)o1)C(C)C`, the composite z-score is 0.836.

The molecule `COC(=O)[C@H](Cc1ccccc1)N1CC(/C=C/C2CC2)=C[C@@H]1[C@@H](O)Cc1ccccc1` came in with a composite z-score of 0.837.

`COC(=O)[C@@]1(Cc2ccc(OC)cc2)[C@H]2c3cc(C(=O)N(C)C)n(Cc4nc5ccccc5[nH]4)c3C[C@H]2CN1C(=O)c1ccccc1` showed a composite z-score of 1.23.

With `CN(C)C(=O)[C@]1(CCC(=O)OC(C)(C)C)N=C(c2ccc(OCCCO)cc2)O[C@@H]1c1ccccc1`, the composite z-score came to 1.11.

`COCCOC(=O)N1C(=O)[C@@]2(c3cc(C#CC4(O)CCCCCC4)ccc31)[C@H](C(N)=O)[C@H]1C(=O)O[C@H](c3ccccc3)[C@H](c3ccccc3)N1[C@@H]2c1ccccc1OCCO`: the composite z-score turned out to be 1.3.

For `Cc1ccc(S[C@]2(C(=O)NCC(F)(F)F)CC(=O)N(Cc3ccccc3)[C@@H]2c2ccc(CO)cc2)cc1`, the composite z-score was -0.507.

As for `COCCCNC(=O)[C@@]1(Sc2ccc(C)cc2)CC(=O)N(C2Cc3ccccc3C2)[C@@H]1c1ccc(CO)cc1I`, the composite z-score was -1.1.

`C=CC[C@]1(C(=O)N(C)C)N=C(c2ccc(OCCCO)cc2)O[C@H]1c1ccccc1N=[N+]=[N-]` showed a composite z-score of 0.346.

The molecule `CCOC(=O)C1=CC[C@@H](c2ccccc2C(F)(F)F)N(S(=O)(=O)c2ccc(C)cc2)C1` yielded a composite z-score of 0.914.

For the molecule `CC(C)C(O)C1C=CC2C(=O)N(C)C(=O)C2N1N(c1ccccc1)c1ccccc1` (stereo not given), the composite z-score was -1.5.

Take `CCOC(=O)C1=CC[C@@H](c2ccc([N+](=O)[O-])cc2)N(S(=O)(=O)c2ccc(C)cc2)[C@H]1c1ccccc1`: the composite z-score is 0.154.

In the case of `[N-]=[N+]=NCc1ccccc1C[C@@]1(C(=O)N2CCCCC2)N=C(c2ccc(OCCCO)cc2)O[C@@H]1c1ccccc1N=[N+]=[N-]`, the composite z-score was 0.293.

As to `C=C(/C(=C/C[C@@H](OC(=O)c1ccncc1)c1ccccc1OCCO)c1cc(C(=O)OC)ccc1OC)C(C)C`, the composite z-score was determined as 0.759.

With `COCCOC(=O)N1C(=O)[C@@]2(c3cc(C#CC4(O)CCCCCC4)ccc31)[C@H](C(N)=O)[C@H]1C(=O)O[C@H](c3ccccc3)[C@H](c3ccccc3)N1[C@@H]2c1ccc(O)cc1`, the composite z-score came to 1.01.
